Most compounds without a hit are left out; they make up all but 2.5% or so of the library.
Cardio protect: modulators protecting cardiomyocytes from myocardial damage | H9c2 cardiomyocytes, H2O2 injury protection, ATPLite, 2 h | AID 588492 | protection from H2O2 cell death, % at 20 µM | hit rate 0.63% among 360,000;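 active means compounds giving at least 50% protection of heart cells from peroxide-induced death in the single-dose screen, raw or plate-pattern-corrected value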;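 further: 0% = DMSO wells with peroxide and 100% = DMSO wells without peroxide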
iPSC survival up: hiPSC single-cell survival enhancement. ATPlite luminescence; 100% = ROCK inhibitor wells, 0% = DMSO. survival enhancement, % at 20 µM. hit rate 0.044% among 360,000; in the data active means survival enhancement above about 18%;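 further: cells exposed to compounds for 16 hours before the ATP read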
SKN-1 inh: C. elegans SKN-1 inhibition. C. elegans VP596 Pgst-4::GFP/RFP ratio, acrylamide-induced, 24 h. inhibition, % at 21.8 µM. hit rate 0.49% among 360,000. AID 624304;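 active means interference check ratio from 0.5 to 1.5 plus GFP to RFP signal ratio inhibition reaching or exceeding a fixed threshold, cut at about 30% in these data, passing the limit was not always enough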
CRFBP-R2 agonist: agonists of human CRF-binding protein/CRF-R2 receptor complex. activation, % at 13.2 µM. hit rate 0.46% among 350,000. HEK293 CRF-R2/CRF-BP, calcium dye fluorescence (FLIPR); percent of saturating CRF peptide response;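 active means activation of at least 50%, plus an integration ratio under a set limit after plate pattern correction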;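 further: plate controls were neutral control wells without compound for no effect and CRF at EC100 for full effect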
H9c2 TAG inh: inhibitors of triacylglycerol accumulation; H9c2 cells, Nile Red lipid (TAG) fluorescence; cells loaded with 200 µM oleic acid; inhibition, % at 12.5 µM; hit rate 0.66% among 230,000; AID 651582;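 active means pattern-corrected inhibition of lipid staining of at least 50% with the nuclear-stain viability signal not falling by more than 50%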;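 further: 0% = DMSO wells and 100% = triacsin C control wells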
CRFR2-BP antag: antagonists of CRF-binding protein/CRF-R2 receptor complex; hit rate 0.59% among 350,000; AID 588475; inhibition, % at 11.8 µM; HEK293 CRF-R2/CRF-BP, CRF-induced calcium fluorescence;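 active means inhibition of the ligand-induced calcium signal above about 50% at the single tested concentration, limit read from the data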
* = called active by the depositor; nt = no result given.

SMILES	Cardio protect	iPSC survival up	SKN-1 inh	CRFBP-R2 agonist	H9c2 TAG inh	CRFR2-BP antag
CC1=CC(=O)OC2CC3OC4C[C@@H](C)C5OC6CC7O[C@]8(C)C/C=C\C9OC%10CC%11OC(CC(C)C%12OCCO%12)CC(O)[C@]%11(C)OC%10CC9OC8C[C@]7(C)O[C@]6(C)CCC5OC4C[C@]3(C)OC12 (stereo partly specified)	-8	4	6	75*	25	-32
Cn1c(O)c(C=Nc2ccccc2)c(=O)n(C)c1=O	6	0	5	0	nt	-3
COc1ccc2c(c1O)-c1c(OC)c(OC)cc3c1[C@H](C2)N(C)CC3	16	-3	5	-1	4	10
CCCCCCCCCCOC(=O)CCN1CC1	1	-2	1	8	-23	51*
CN(C)c1ccc(C(=O)c2ccc(N(C)C)cc2)cc1	-3	-2	42*	2	nt	34
CCCN1CCc2cccc3c2[C@H]1Cc1ccc(O)c(O)c1-3	51*	-1	11	1	23	2
Cn1c(O)c(/C=N/NC(=O)c2ccncc2)c(=O)[nH]c1=S	6	-1	42*	1	8	-1
CCCNC(=O)N1[C@H]2CC[C@@H]1C(C(=O)OC)=C(c1cc3ccccc3s1)C2	-2	-3	-16	-2	nt	6
O=C1NC(=O)N(c2ccc3c(c2)OCO3)C(=O)/C1=C/c1ccc(N2CCCC2)o1	3	0	11	30	nt	-33
CC[C@H]1CN2CCC1C[C@@H]2[C@H](O)c1ccnc2ccc(OC)cc12 (stereo partly specified)	0	5	7	0	7	16
O=C(/C=C/c1c[nH]c2ccccc12)c1c(O)n(CCc2ccccc2)c(=O)[nH]c1=O	-3	-1	40*	166*	-33	-132
Cc1ccccc1[N+](=O)[O-]	-1	-2	-1	13	nt	51*
Nc1nc(SCCC(F)=C(F)F)n[nH]1	-5	-1	-8	0	16	0
CC1(C)OC(c2ccccc2)=C/C(=C/C=C2C(=O)NC(=O)NC2=O)O1	0	0	46*	31	-12	-52
C[C@]12CCC(=O)C=C1C=CC1C2CC[C@]2(C)C(=O)CCC12 (stereo partly specified)	8	-3	-4	-1	-14	3
CCOc1ccc(-n2c(O)c(/C=C3\C=Nc4ccccc43)c(=O)[nH]c2=O)cc1	29	0	10	108*	nt	-62
NC(Cc1ccc(Cl)cc1)c1csc(Nc2ncccn2)n1 (stereo unspecified)	5	0	-14	nt	1	nt
CCC1CO/C(=C(\C(Cl)=C(Cl)Cl)[N+](=O)[O-])N1Cc1ccc(Cl)nc1 (stereo unspecified)	4	0	5	0	nt	-15
Cc1cc([N+](=O)[O-])c(Cl)cc1NC(=O)C(C)C	2	-2	13	-3	nt	12
CCOc1ccc(N2C(=O)NC(=O)/C(=C\c3ccc(N4CCCCC4)o3)C2=O)cc1	11	0	11	57*	nt	-41
CCN1C(=O)/C(=C/c2ccc3c(c2)CCN3CCCCl)C(=O)NC1=S	4	1	23	0	nt	-3
COC(=O)C1=C(c2cccc(C#N)c2)C[C@@H]2CC[C@H]1N2C(=O)NC(C)C	0	3	11	-1	0	-5
CCCCn1c(O)c(/C=N/NC(=O)c2ccncc2)c(=O)[nH]c1=S	-2	0	16	4	3	-28
COc1ccc(NP2(=O)NCCCN2)cc1	-2	2	1	-1	2	2
O=C1NC(=S)N(c2ccc(Cl)cc2)C(=O)/C1=C/N1CCN(C(=O)c2ccco2)CC1	4	-1	44*	7	1	-2
SMILES	Cardio protect	iPSC survival up	SKN-1 inh	CRFBP-R2 agonist	H9c2 TAG inh	CRFR2-BP antag
O=c1oc2ccccc2c(O)c1C(c1ccc([N+](=O)[O-])cc1)c1c(O)c2ccccc2oc1=O	-2	1	0	21	nt	82*
Cc1ccsc1/C=C1\C(=O)NC(=S)N(C)C1=O	-11	-1	40*	1	22	3
O=C(NC(=O)c1c(F)cccc1F)Nc1cc(Cl)c(F)c(Cl)c1F	-1	0	-5	-3	nt	-21
O=C(c1c[nH]c2ccc(S(=O)(=O)N3CCOCC3)cc2c1=O)N1CCC2(CC1)OCCO2	5	-1	5	-1	-4	9
O=C(Nc1ccc(OC(=O)N2CCCCC2)cc1)N1CCOCC1	-8	0	-14	2	2	14
CN(C)C1=NP(N(C)C)(N(C)C)=NC(c2ccccc2)=N1	11	5	-16	-1	2	52*
Cc1c(C(c2ccc(F)cc2)c2c(O)c3ccccc3oc2=O)c(=O)n(-c2ccccc2)n1C (stereo unspecified)	16	-2	1	-6	nt	12
O=P(O)(O)C12CC3CC(CC(C3)C1)C2	1	-1	6	1	nt	-5
CN1C(=O)/C(=C\c2ccc(N3CCCCC3)o2)C(=O)NC1=S	-3	0	33*	130*	-3	-69
COC(=O)C1=C(c2cccc(C#N)c2)C[C@@H]2CC[C@H]1N2C(=O)N1CCC(C)CC1	3	7	8	-3	-10	10
O=C(N/N=C/c1c(O)n(CCC2=CCCCC2)c(=O)[nH]c1=O)c1ccccc1	37	0	-17	2	nt	25
COc1ccc(P2(=O)Nc3ccccc3N2)cc1	53*	6	12	4	3	-4
CC1=CC2OC3CC4OC(=O)C=CC=CC(=O)OCCC(C)C(O)C(=O)OCC2(CC1)C4(C)C31CO1 (stereo unspecified)	57*	-2	17	-2	123	36
O=C(C(=C1N(Cc2ccc(Cl)nc2)CCN1Cc1ccc(Cl)nc1)[N+](=O)[O-])C(Cl)Cl	8	0	1	148*	nt	-91
CCOC(=O)[C@]12Cc3ccccc3[C@H]1N(Cc1ccccc1)C(=O)c1cc(F)c(F)cc12	nt	1	16	nt	nt	nt
c1ccc(CCNCc2cccs2)cc1	5	-1	9	13	nt	18
CN1/C(=C\C=Nc2ccccc2)C(C)(C)c2ccccc21	-34	0	48	3	-72	-16
Cc1cccc(NP(=O)(Oc2ccccc2)Oc2ccccc2)c1C	8	0	14	0	nt	21
CN1CCN(c2ccc(/C=C3\C(=O)NC(=S)N(c4cccc(Br)c4)C3=O)o2)CC1	-2	1	24	164*	nt	-180
O=C1NC(=O)C(=Cc2cn(CCOc3ccc4c(c3)OCO4)c3ccccc23)C(=O)N1	18	1	27	59*	10	-57
CCCCn1c(O)c(/C=C/C=Nc2ccccc2)c(=O)[nH]c1=O	10	1	13	113*	nt	-134
O=C(Nc1ccc(OC(=O)N2CCCC2)cc1)N1CCOCC1	1	4	38*	-1	nt	3
CCOC(=O)c1cccc(C2=C(CNC(=O)c3nccs3)[C@H]3CC[C@@H](C2)N3Cc2ccccc2)c1	25	-3	-4	2	8	-2

Compound activity as filed in PubChem BioAssay.
